Results filed as inconclusive are left out. Entries that show only a call come without a potency. Active and inactive are the calls of the source. Calls follow the shape of the dose curve; as a rule, active = well fitted curve in either direction with a large enough effect; inconclusive = small, poorly fitted or top-dose-only effect; inactive = no such curve, though single readings can be large or run the other way.
Potency is read from the fitted curve at half-maximal effect.

The target in the assay is Lysosomal alpha-glucosidase (Homo sapiens) (UniProt P10253). In words: Confirmation of Inhibitors and Activators of Human alpha-Glucosidase From Spleen Homogenate.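 As to potency: fluorescence of 4-methylumbelliferone released from a fluorogenic glucopyranoside substrate at pH 5.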 Particulars: alpha-glucosidase enzyme activity; series mostly up to 60.5 µM. The method, boiled down:
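Compounds titrated against spleen-homogenate alpha-glucosidase, pH 5.0, 1 mM 4-MU-glucoside substrate, 37 C for 40 min. Fluorescence after pH 10 stop, normalised to no-enzyme and enzyme controls; Hill-equation AC50.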
Regarding `COc1cccc2cc(-c3nc4c(s3)CCc3ccccc3-4)c(=O)oc12`, the Potency entry was “inactive”.

For the compound `CSc1ccccc1NC(=O)CN(C)CC(=O)NCc1ccccc1`, the Potency result is “inactive”.

`CC/C(=C(\c1ccccc1)c1ccc(OCCN(C)C)cc1)c1ccccc1`: the Potency result is “inactive”.

Consider `O=C1Cc2cc(S(=O)(=O)N3CCN(c4ccc(Br)cc4)CC3)ccc2N1`, for which the Potency result was “inactive”.

As to `Cc1c(Nc2c3ccccc3nc3ccccc23)c(=O)n(-c2ccccc2)n1C`, the Potency result was “inactive”.

Take `O=C1Cc2cc(S(=O)(=O)N3CCN(c4ccc(O)cc4)CC3)ccc2N1`: the Potency is 6.68 µM [inhibitor] (active).

As for `CCCN1CNc2c(c(=O)[nH]c(=S)n2CCc2cc(OC)ccc2OC)C1`, the Potency is 20 µM (active).

Take `O=c1oc2ccc3ccccc3c2cc1-c1nc(CCCBr)cs1`: the Potency result is “inactive”.

As to `Cc1ccc(-c2nc(-c3cc4ccccc4oc3=O)sc2C)cc1`, the Potency result is “inactive”.

Turning to `COc1cc2cc(CN(Cc3nnnn3Cc3ccccc3)CC3CCCO3)c(=O)[nH]c2cc1OC` (stereo unspecified), the Potency entry was “inactive”.

As for `O=C(O)c1c[nH]c2ccc(S(=O)(=O)N3CCOCC3)cc12`, the Potency result was “inactive”.

Regarding `O=S(=O)(c1ccccc1Cl)N1CCOCC1`, the Potency result is “inactive”.

As to `Nc1ccc(S(=O)(=O)N2CCOCC2)cc1`, the Potency result is “inactive”.

In the case of `CCCN1CNc2c(c(=O)[nH]c(=S)n2CCc2ccc(OC)cc2)C1`, the Potency is 14.1 µM (active).

Regarding `O=C(CSc1ncc(C(F)(F)F)cc1Cl)N1CCN(S(=O)(=O)c2ccccc2)CC1`, the Potency entry is “inactive”.

As to `CCc1sc(-c2cc3ccccc3oc2=O)nc1-c1ccccc1`, the Potency entry was “inactive”.

As for `C[C@H]1OC(OC2C(O)[C@@H](O)C(OC3C(O)[C@@H](O)C(O)O[C@@H]3CO)O[C@@H]2CO)[C@H](O)C(O)C1N[C@H]1C=C(CO)[C@@H](O)[C@H](O)C1O` (stereo partly specified), the Potency entry is “inactive”.

Take `OCC(CO)NC1C[C@](O)(CO)[C@@H](O)[C@H](O)[C@H]1O` (stereo partly specified): the Potency result is “inactive”.

`CC1S/C(=N\N=C\c2cccc([N+](=O)[O-])c2)N(C(C)(C)C)C1=O` (stereo unspecified): the Potency entry is “inactive”.

`O=C(O)Cn1nnnc1SCC(=O)Nc1ccc(OC(F)(F)F)cc1`: the Potency result is “inactive”.

In the case of `CCOC(=O)c1ccc(NC(=O)c2ccccc2)cc1`, the Potency entry was “inactive”.

For the compound `COc1ccc2nc(-c3ccc(N(C)C)cc3)sc2c1`, the Potency is 7.08 µM (active).

As to `CC(=O)Oc1ccc2cc(-c3nc(-c4ccccc4)c(C)s3)c(=O)oc2c1`, the Potency result was “inactive”.

As to `CC(=O)c1ccc(N2CCN(S(=O)(=O)c3ccc4c(c3)OCC(=O)N4)CC2)cc1`, the Potency entry was “inactive”.

Consider `COc1cc2c(cc1OC)-c1cc(OCc3ccccc3Cl)nc(=O)n1CC2`, for which the Potency entry is “inactive”.

With `CC(=O)c1ccc(N2CCN(S(=O)(=O)c3ccc4c(c3)oc(=O)n4C)CC2)cc1`, the Potency entry was “inactive”.

As to `CCC1C(=O)NCCN1Cc1nc(-c2ccc(C)s2)oc1C` (stereo unspecified), the Potency result is “inactive”.

For the compound `COc1ccc(Cc2nnc(NC(=O)CSc3ccc(Cl)cc3)s2)cc1`, the Potency result is “inactive”.

For `O=C1Cc2cc(S(=O)(=O)N3CCNCC3)ccc2N1`, the Potency entry is “inactive”.

On to `CC(=O)c1ccc(N2CCN(S(=O)(=O)c3ccc(N4CCCC4=O)cc3)CC2)cc1`, for which the Potency result was “inactive”.

On to `COc1ccc(CCn2c3c(c(=O)[nH]c2=S)CN(C)CN3)cc1OC`, for which the Potency is 31.6 µM (active).

For the compound `Cc1sc(-c2cc3ccccc3oc2=O)nc1-c1ccccc1`, the Potency entry is “inactive”.

`Cc1[nH]n(C(N)=S)c(=O)c1N=Nc1ccc2ccccc2c1`: the Potency result was “inactive”.

As for `O=C(CSc1ccccc1)Nc1nnc(/C=C/c2ccccc2)s1`, the Potency result was “inactive”.

As for `O=C(c1cccc2ccccc12)N1CCN(S(=O)(=O)c2ccccc2)CC1`, the Potency result is “inactive”.

Consider `CC(=O)c1cccc(S(=O)(=O)N2CCOCC2)c1`, for which the Potency result was “inactive”.

These data come from PubChem BioAssay AID2113 (National Center for Advancing Translational Sciences (NCATS), 2009).
